Test results taken from PubChem BioAssay (NCI).
About 83,000 compounds went through this panel and 20% of them were active in at least one assay; those are over-represented in the sample as a whole.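 Results are percent growth after 48 hours of single-concentration exposure. 100 means growth as in untreated cells, lower positive values show inhibition; negative values down to -100 show cell death.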 Unmarked numbers belong to inactive results. The source made the active and inactive calls. Rule for the calls: active = growth percent below 10; inactive = the rest.

Assays:
Assay in all cases: NCI-60 one-dose screen, 48 h (100 = growth as untreated, 0 = no growth, -100 = all killed)
Settings in all cases: 10 µM unless noted
T-47D breast = test system: T-47D breast
MDA-MB-435 melanoma = test system: MDA-MB-435 melanoma
SW-620 colon = test system: SW-620 colon
MCF7 breast = test system: MCF7 breast
HCT-116 colon = test system: HCT-116 colon
HCC-2998 colon = test system: HCC-2998 colon
KM12 colon = test system: KM12 colon
MDA-MB-468 breast = test system: MDA-MB-468 breast

| SMILES | growth (T-47D breast) | growth (MDA-MB-435 melanoma) | growth (SW-620 colon) | growth (MCF7 breast) | growth (HCT-116 colon) | growth (HCC-2998 colon) | growth (KM12 colon) | growth (MDA-MB-468 breast) |
| --- | --- | --- | --- | --- | --- | --- | --- | --- |
| CCCCn1c(O)c(N=Nc2nc(-c3cc4ccccc4oc3=O)cs2)c2cc(Br)ccc21 | 107% | 111% | 114% | 89.8% | 107% | 111% | 114% | 113% |
| CN1CCN(c2ccc(C(=O)/C=C/c3cc(C(F)(F)F)cc(C(F)(F)F)c3)cc2)CC1 | -68.7% (active) | -60.8% (active) | -44.8% (active) | -82.3% (active) | -87.4% (active) | -91% (active) | -56.8% (active) | -69.3% (active) |
| O=C1C(=Nc2ccc(F)c(Cl)c2)c2cccc3cccc1c23 | 45.3% | -42% (active) | 35.8% | 16.1% | 19% | 108% | 55% | 88.4% |
| O=C(c1ccc(OCCN2CCOCC2)cc1)C1[C@H](c2ccc(Cl)cc2)[C@@H](c2ccccc2)NC12C(=O)Nc1ccc(Cl)cc12 (stereo partly specified) | 34.6% | 42% | 41.5% | 4.28% (active) | 11.5% | -30% (active) | 16.4% | -7.83% (active) |
| Cc1cnc(C(=O)NNc2nc3cc(F)ccc3n3c(C(=O)N4CC5CC(C4)N5)ccc23)cn1 | 32.1% | 45.4% | 32% | 18.7% | 17.5% | 58.7% | 39.8% | 13.8% |
| N#Cc1c(NCc2ccccc2)n[nH]c1Nc1ccccc1 | 17.2% | 56.6% | 62.7% | 41.6% | 33.1% | 99.7% | 55.7% | 59.8% |
| O=C(Cn1c(/C=C/c2cccc([N+](=O)[O-])c2)nc2ccccc2c1=O)Nc1ccccc1 | 82.6% | 94.3% | 91.2% | 42.2% | 57.6% | 120% | 74.6% | 98.9% |
| Cc1cc(C)n(-c2ccc3nnc(-c4ccccc4)n3n2)n1 | 95.5% | 106% | 103% | 89.9% | 106% | 103% | 97.4% | 97% |
| O=C(NNc1nc2cc(F)ccc2n2c(CN3CC4CNCC4C3)ccc12)c1ccncn1 (stereo unspecified) | 12.4% | 32.1% | 31.3% | 14.7% | 14.7% | 56.7% | 27.9% | -3.86% (active) |
| CN1CCN(c2ccc(C(=O)/C=C/c3ccc(Br)cc3)cc2)CC1 | 15.2% | 22.5% | 19.4% | 6.72% (active) | 7.41% (active) | 14.7% | 10.6% | -1.53% (active) |
| CCCCCCn1c(O)c(N=Nc2nc(-c3cc4ccccc4oc3=O)cs2)c2ccccc21 | -12% (active) | 26.3% | 56.2% | -18% (active) | -51.7% (active) | 37.8% | 13.6% | 45.3% |
| CCCCc1c(Nn2cnnn2)no[n+]1[O-] | 51.5% | 46.5% | 57.6% | 24.5% | 38.2% | 78.8% | 61.7% | 49.3% |
| COc1ccc(C2=NN(c3ccccc3)C(c3ccc(OCc4ccccc4)c(OC)c3)C2)cc1OC (stereo unspecified) | 89.4% | 105% | 101% | 84.8% | 85.9% | 117% | 91.8% | 105% |
| COc1ccc(C(=O)Nc2n[nH]c(Nc3ccccc3)c2C#N)cc1 | 113% | 118% | 102% | 94.8% | 105% | 120% | 112% | 112% |
| CCN(CC)CCOc1ccc(Nc2ncc3cc(-c4ccc(O)c(C#N)c4)c(=O)n(C)c3n2)cc1 | 36.5% | 29.9% | 110% | 16.8% | 32.9% | 111% | 72.4% | 63.5% |
| Cn1cc(-c2cc3nc(-c4c[nH]c5ccc(Cl)cc45)cc(N)n3n2)c2ccccc21 | -73.9% (active) | -84.7% (active) | -39.3% (active) | -73.7% (active) | -88.3% (active) | -78% (active) | -70.3% (active) | -73.5% (active) |
| COc1ccc(C(=O)/C=C/c2cccc(Cl)c2)cc1S(N)(=O)=O | -53.8% (active) | 14% | -19.9% (active) | -67% (active) | -64.2% (active) | 1.16% (active) | -57.9% (active) | -53.8% (active) |
| CC(C)CSc1nc(NCCc2c[nH]c3ccccc23)c(C#N)c(-c2ccc(F)cc2)n1 | 24.6% | 59.1% | 38% | 22.5% | 11.3% | 32.5% | 24% | 54.3% |
| COc1ccc(C(=O)/C=C/c2cccc(Cl)c2Cl)cc1S(N)(=O)=O | -17.3% (active) | 14.3% | -47.3% (active) | -39.7% (active) | -98% (active) | -48.5% (active) | -62.3% (active) | -16.4% (active) |
| COc1ccc(NC(=O)Cn2c(/C=C/c3cccc([N+](=O)[O-])c3)nc3ccccc3c2=O)cc1 | 69.2% | 99.8% | 92.6% | 46.8% | 55.4% | 112% | 77.5% | 83.6% |
| COc1cc(OC)cc(C(=O)Nc2cccc(-c3cn(-c4ccc(S(N)(=O)=O)cc4)nn3)c2)c1 | 87.8% | 97.2% | 99.6% | 77.3% | 94% | 107% | 87.9% | 95.4% |
| Cc1ccc(S(=O)(=O)c2nc(S(=O)(=O)c3ccc(C)cc3)c(N3CCN(C)CC3)s2)cc1 | 38% | 8.29% (active) | 36.1% | 43.1% | 46.9% | 107% | 76.4% | -15% (active) |
| O=C(NNc1nc2cc(F)ccc2n2c(C(=O)N3CCN(C4CC4)CC3)ccc12)c1ncccn1 | 27.3% | 41.2% | 34.6% | 15.3% | 20.5% | 63.8% | 35.7% | 14.1% |
| COc1ccc(C(=O)/C=C/c2cc3c(cc2Br)OCO3)cc1S(N)(=O)=O | -34.1% (active) | 5.61% (active) | -42.7% (active) | -1.63% (active) | -98% (active) | -53.8% (active) | -57.9% (active) | 23.8% |
| COc1ccc(-c2nnc3ccc(N/N=C/c4ccc(C)cc4)nn23)cc1 | 76% | 64.7% | 92.1% | 57.2% | 78.8% | 79.1% | 68.1% | 89.4% |
| COc1ccc(C(=O)/C=C/c2cccc3ccccc23)cc1S(N)(=O)=O | -2.6% (active) | 5.32% (active) | -16.1% (active) | -60.3% (active) | -91.9% (active) | -70.2% (active) | -61.2% (active) | -55.7% (active) |
| C[C@H]1CN(C(=O)c2ccc3c(NNC(=O)c4ccncn4)nc4cc(F)c(F)cc4n23)CCN1 | 21.3% | 37.4% | 38% | 17.4% | 21.7% | 61.7% | 37% | 7.53% (active) |
